# Data from PubChem BioAssay (NCATS).
# Inconclusive results are not listed. The source made the active and inactive calls. Calls come from the whole dose curve.
# Assay: Cytotoxicity counterscreen for inhibitors of SARS-CoV-2 cell entry (AID 1645845); note: nearly all actives have a fitted effect of over 50% in size
# Details: cell viability (SARS-CoV-2 entry assay cells); series mostly up to 57.1 µM
# Method in brief: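 After a 15 min room-temperature ATPLite 1step step, luminescence reflected ATP remaining in HEK293-ACE2 cells exposed to compound for 1 h plus 48 h at 37 C, with percent activity set by cell and no-cell controls.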
# Potency is the fitted concentration of half-maximal effect.
row,Structure (SMILES),Potency
1,CC(C)(C)c1nnc(NS(=O)(=O)c2ccccc2)s1,inactive
2,O=C(Nc1ccccc1-c1cn2c(CN3CCNCC3)csc2n1)c1cnc2ccccc2n1,7.08 µM (active)
3,Cn1cc(-c2ccc3nnc(Sc4ccc5ncccc5c4)n3n2)cn1,inactive

# Assay: Primary qHTS to identify inhibitors of SARS-CoV-2 cell entry (AID 1645846); note: nearly all actives have a fitted effect of over 45% in size
# Details: SARS-CoV-2 pseudovirus cell entry assay, luminescence; activity change, negative = inhibition: at 57.1 µM (top of the series) unless noted; series mostly up to 57.1 µM
# Method in brief: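 Entry measured by luciferase signal 48 h after adding SARS-CoV-2-S pseudotyped MLV particles to HEK293-ACE2 cells preincubated 1 h with compounds. Normalisation: bald particles and spike particles.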
Structure (SMILES),"activity change, negative = inhibition",Potency
Cn1cncc1[C@@](N)(c1ccc(Cl)cc1)c1ccc2c(c1)c(-c1cccc(Cl)c1)cc(=O)n2C,-13%,
COc1ccc2c3n(c(=NC(=O)c4cccnc4)nc2c1OC)CCN3,-3.67% [at 5.25 µM],
Cc1cccc(-c2[nH]ncc2-c2ccc3ncccc3n2)n1,-1.7%,
CN1CCN(c2c(F)cc3c(=O)c(C(=O)O)cn4c3c2OCN4C)CC1,,inactive
Nc1nc2c(ncn2CCC(CO)CO)c(=O)[nH]1,-17.9%,
COc1ccccc1O,,inactive
C[C@H](NC(=O)Cc1cc(F)cc(F)c1)C(=O)N[C@@H]1C(=O)N(C)c2ccccc2-c2ccccc21,3.07%,
COc1ccc2cc(CCC(C)=O)ccc2c1,,inactive
C[C@@H](N)C(=O)O,-18.7%,
CC(C)CCCC(C)CCCC(C)CCCCC(C)CCCC(C)CCCC(C)C (stereo not given),-16.5%,
Cn1cc(-c2[nH]c3cc(NC(=O)[C@H](N)C4CCCCC4)cc4c3c2C=NNC4=O)cn1,,8.91 µM (active)
CCCCC(CC)COC(=O)/C=C/c1ccc(OC)cc1 (stereo not given),-3.29%,
CC(C)(Sc1ccc(CCN(CCCCC2CCCCC2)C(=O)NC2CCCCC2)cc1)C(=O)O,4.91%,
CCNC(=O)c1noc(-c2cc(C(C)C)c(O)cc2O)c1-c1ccc(CN2CCOCC2)cc1,-24.6%,
CC[C@@H](C)[C@H](NC(=O)[C@H](CC1CCCCC1)NC(=O)c1ccno1)C(=O)N1CCC2(CCc3ccccc32)CC1,,inactive
O=C(O)CNC(=O)CNC(=O)CNC(=O)CSC(=O)c1ccccc1,1.66%,
CN[C@@H](C)C(=O)N[C@H]1CCCC[C@H]2CC[C@@H](C(=O)N[C@@H](c3ccccc3)c3cn(CCCCc4ccc(CCCCn5cc([C@@H](NC(=O)[C@@H]6CC[C@@H]7CCCC[C@H](NC(=O)[C@H](C)NC)C(=O)N76)c6ccccc6)nn5)cc4)nn3)N2C1=O,-12%,
C#CC(C)(CC)OC(=O)c1ccccc1C(=O)O (stereo not given),3.66%,
Nc1ccccc1NC(=O)c1ccc(CNC(=O)OCc2cccnc2)cc1,,inactive

Structure (SMILES),"activity change, negative = inhibition",Potency
O=C(O)CCC1CCC(c2cc(F)ccc2F)(S(=O)(=O)c2ccc(Cl)cc2)CC1 (stereo not given),-2.05%,
CC(=O)NC(C)c1ccc(Oc2ccc(OC(C)C)cc2)cc1 (stereo not given),-26.1% [at 114 µM],
Cc1cn(-c2cc(NC(=O)c3ccc(C)c(Nc4nccc(-c5cccnc5)n4)c3)cc(C(F)(F)F)c2)cn1,-29.3%,
Cc1nc(N)sc1-c1ccnc(Nc2ccc(N3CCOCC3)cc2)n1,,3.16 µM (active)
Cc1c(C)c2c(c(C)c1OC(=O)c1cccnc1)CC[C@@](C)(CCC[C@H](C)CCC[C@H](C)CCCC(C)C)O2,,inactive
Clc1ccc2ncc(-c3cccc(NC4CNC4)n3)n2c1,-15.1%,
COc1ccc(CC2SC(=O)NC2=O)cc1C(=O)NCc1ccc(C(F)(F)F)cc1 (stereo not given),-1.76%,
N[C@H]1C(O)O[C@H](CO)[C@@H](O)[C@@H]1O (stereo not given in full),-23.2%,
COc1cc2ncnc(-n3nc(-c4ccccn4)nc3N)c2cc1OC,-6.12%,
O=C(Nc1ccc(OC(F)(F)F)cc1)c1sccc1NCc1ccnc2ccccc12,-18%,
CCc1c(C)[nH]c2c1C(=O)C(CN1CCOCC1)CC2 (stereo not given),,inactive
C=CCNC(N)=S,,inactive
C#Cc1cccc(Nc2ncnc3cc(OC)c(OCCCCCCC(=O)NO)cc23)c1,,inactive
CC(C)(C)C(=O)Oc1ccc2c(c1)nc(NC(=O)c1cccc([N+](=O)[O-])c1)n2CCCO,-6.43%,
C/C(=C1\CCOC(=O)S1)N(C=O)Cc1cnc(C)nc1N,,inactive
CC(C)(C)c1nnc(NS(=O)(=O)c2ccccc2)s1,,inactive
O=C(Nc1ccccc1-c1cn2c(CN3CCNCC3)csc2n1)c1cnc2ccccc2n1,,7.94 µM (active)
Cn1cc(-c2ccc3nnc(Sc4ccc5ncccc5c4)n3n2)cn1,,inactive
